Values joined by “and” are separate entries in the source; they are usually repeats but may differ in a detail not shown here. Equal entries are not always repeated. Records with an inconclusive call do not appear. Active and inactive are the calls of the source. Unless noted, the call rests on the fitted dose curve; in most records, active means well fitted curve in the direction sought with a large enough effect; inconclusive means small, poorly fitted or top-dose-only effect, or another doubt; inactive means no such curve, though single readings can be large; an effect the other way counts as inactive or inconclusive.
How the values were obtained:
[1] = Stat Signaling Pathway (AID 446; active means well fitted curve in either direction with a large enough effect, not every such curve was filed as active;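 further: ME-180 cervical cancer cells given 40 pM IL-6 alongside compound; SIE-controlled beta-lactamase reporter measured as 460/530 nm FRET emission ratio; on the % scale 0 is the no-effect control and ±100 the full control effect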)
Summary of the method: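 ME-180 SIE-bla cells; overnight plating; cpd + IL-6 40 pM, 5 h, 37 C; LiveBLAzer 2.5 h RT; 460/530 nm emission ratio. Normalized to 300 pM IL-6 and 125 nM JAK inhibitor controls.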

[2] = target: Mitogen-activated protein kinase 10 (Mus musculus) (UniProt Q61831); test: JNK3 AlphaScreen Assay (AID 530; active means well fitted curve in either direction with a large enough effect, not every such curve was filed as active;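 further: kinase came from lysate of stimulated human HepG2 cells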; further: potency means the concentration at half of the fitted maximal effect)
Summary of the method: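 JNK3 came from HepG2 lysates pre-activated with IL-1beta and TNF-alpha and phosphorylated biotinylated GST-cJun (1-79) at 10 uM ATP, pH 7.6, room temperature. Compounds were titrated. AlphaScreen signal used anti-phospho-cJun (Ser73) antibody.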

[3] = target: 3',5'-cyclic-AMP phosphodiesterase 4B (Homo sapiens) (UniProt Q07343); test: qHTS Assay for Inhibitors of PDE-IV (AID 607; active means well fitted activation curve with a large enough effect in the main read-out, with a control signal flat, not every such curve was filed as active; further: % of control where 0% means no effect)
Summary of the method: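 ACTOne HEK293 cells carry a modified cAMP-gated CNG channel and express endogenous PDE4; plated 1000 cells/well, compounds up to 22.9 uM final. Membrane-potential dye fluorescence (ex 535/em 590) was read; parental cells received 10 uM forskolin + 100 uM RO 20-1724.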

[4] = target: Glucocorticoid receptor (Homo sapiens) (UniProt P04150); test: GR-GFP Redistribution (AID 450;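 active means compounds whose dose series gives a full or clear partial fitted curve of increased nuclear translocation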; further: potency means the concentration at half of the fitted maximal effect); details: U2OS GR-GFP nuclear translocation, laser cytometry, 2 h
[5] = target: Glucocorticoid receptor (Homo sapiens) (UniProt P04150); test: GR-EFC Redistribution (AID 451; calls by dose curve; further: potency means the concentration at half of the fitted maximal effect); details: CHO-K1 GR-EFC translocation, beta-gal luminescence, 2 h
Summary of the method: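 CHO-K1 cells stably expressing nuclear-localized β-gal enzyme acceptor and GR fused C-terminally to the enzyme donor fragment; ligand-driven nuclear translocation restores β-gal by complementation. Compounds titrated up to 46 uM final, 2 h at 37 °C; luminescence read.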

[6] = Cell Viability - N2a (AID 540);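 further: plate controls were DMSO alone for no effect and tamoxifen control for full effect; nearly all actives have a fitted effect of over 45% in size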
Summary of the method: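 Mouse neuroblastoma N2a cells (1500/well) were preincubated 5 hr at 37 °C, then exposed to compounds for 40 hr at 37 °C in complete medium. Viability was read as intracellular ATP by CellTiter-Glo luminescence; AC50 from Hill fits.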

[7] = Cell Viability - NIH 3T3 (AID 541); details: NIH 3T3 cell viability, qHTS; activity change, negative = cytotoxicity: at 92.2 µM (top of the series);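 further: plate controls were DMSO alone for no effect and tamoxifen positive control for full effect; nearly all actives have a fitted effect of over 25% in size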
Summary of the method: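 NIH 3T3 mouse embryo fibroblasts (1000 cells/well) were plated in complete medium and treated with compound for 40 hr at 37 °C. Viability was read as intracellular ATP by CellTiter-Glo luminescence; AC50 values came from Hill-equation fits of concentration-response data.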

[8] = Cell Viability - HUV-EC-C (AID 542); further: nearly all actives have a fitted effect of over 35% in size; further: potency means the concentration at half of the fitted maximal effect; on activity change, negative = cytotoxicity: on the % scale 0 is the no-effect control and ±100 the full control effect
Summary of the method: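 HUV-EC-C normal human vascular endothelial cells, 1000 cells/well, pre-incubated 5 hr at 37 °C, then exposed to compounds for 40 hr at 37 °C in complete medium. Viability measured as intracellular ATP by CellTiter-Glo luminescence; AC50 from Hill fits.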

[9] = Cell Viability - H-4-II-E (AID 543); further: nearly all actives have a fitted effect of over 35% in size; further: potency means the concentration at half of the fitted maximal effect
Summary of the method: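 Rat hepatoma H-4-II-E cells (1500/well) were plated, incubated 5 hr at 37 °C, then exposed to compounds for 40 hr at 37 °C. Cellular ATP was read by CellTiter-Glo luminescence; AC50 came from Hill-equation fits of concentration-response data.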

[10] = Cell Viability - SH-SY5Y (AID 544); further: nearly all actives have a fitted effect of over 55% in size; further: potency means the concentration at half of the fitted maximal effect
Summary of the method: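 Human neuroblastoma SH-SY5Y cells (1500/well) in complete medium were exposed to compounds for 40 hr at 37 °C; intracellular ATP was then quantified by CellTiter-Glo luminescence after 20 min at room temperature. AC50 came from Hill-equation concentration-response fits.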

[11] = Cell Viability - Renal Proximal Tubule (AID 545); details: renal proximal tubule cells viability, primary cells of rat origin; activity change, negative = cytotoxicity: at 91.7 µM (top of the series);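 further: 0% = DMSO only and -100% = 100 µM tamoxifen; nearly all actives have a fitted effect of over 40% in size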
Summary of the method: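 Rat renal proximal tubule primary cells, 1000/well, exposed to compounds for 40 hr at 37 °C in complete medium; cellular ATP read by CellTiter-Glo luminescence. AC50 from concentration-response fitted with standard Hill equation.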

[12] = Cell Viability - Mesenchymal (AID 546); details: mesenchymal cells viability, qHTS; activity change, negative = cytotoxicity: at 91.7 µM (top of the series);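 further: cells exposed to compound for 40 hours before reading; 0% = DMSO only and -100% = 100 µM tamoxifen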
Summary of the method: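 Normal human renal glomerulus-derived kidney mesenchymal cells, 1000 per well in complete medium, were treated with compounds for 40 hr at 37 °C. Viability was read as intracellular ATP by CellTiter-Glo luminescence; AC50 values came from Hill-equation fits of qHTS concentration-response data.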

[13] = Cellular Toxicity (caspase-3) HepG2 (AID 654);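 further: cells exposed to compound for 16 hours before reading; 0% = DMSO alone and 100% = caspase signal from 100 µM tamoxifen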
Summary of the method: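 HepG2 cells (1500/well) in complete medium were treated with compounds for 16 hr at 37 °C. Caspase-3/7 activity was then read as luminescence from peptide-aminoluciferin cleavage. AC50 came from Hill fits, normalized to DMSO and 100 uM tamoxifen.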

[14] = Cellular Toxicity (caspase-3) Jurkat (AID 655);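 further: cells exposed to compound for 16 h at 37 °C before reading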
Summary of the method: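 Jurkat cells (5000/well) in complete medium exposed 16 h at 37 C; caspase-3/7 activity read by Caspase-Glo luminescence after 20 min at room temperature. Normalized to DMSO and 100 uM tamoxifen; AC50 from Hill fits.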

[15] = Cellular Toxicity (caspase-3) HUV-EC-C (AID 656);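 further: 0% = DMSO basal and 100% = 100 µM tamoxifen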
Summary of the method: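 HUV-EC-C cells (1000/well) in complete medium, compound-treated 16 h at 37 °C; caspase-3/7 activity read by Caspase-Glo 3/7 luminescence. Normalized to DMSO (basal) and 100 uM tamoxifen (100%); AC50 from Hill-equation concentration-response fits.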

[16] = Cellular Toxicity (caspase-3) SHSY5Y (AID 657)
Summary of the method: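 SH-SY5Y human neuroblastoma cells, 1500/well, exposed to compound for 16 hours at 37 °C in complete medium. Caspase-3/7 activity read by Caspase-Glo luminescence after 1 hr at room temperature, normalized to DMSO and 10 uM staurosporine; AC50 from Hill fit.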

[17] = Cellular Toxicity (caspase-3) BJ (AID 658);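 further: 0% = DMSO basal and 100% = 10 µM staurosporine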
Summary of the method: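 Luminescent aminoluciferin-substrate cleavage reports caspase 3/7 activity in normal human BJ fibroblasts after 16 hr compound exposure at 37 °C. Normalized to DMSO (basal) and 10 uM staurosporine (100%); AC50 from Hill fit of concentration-response.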

[18] = Cellular Toxicity (caspase-3) Mesangial (AID 660);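 further: cells exposed to compound for 16 h before the caspase read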
Summary of the method: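 Human renal glomerular mesangial cells (1000/well) were treated with compounds for 16 h at 37 °C in complete medium, then caspase 3/7 activity was read by Caspase-Glo luminescence. Data were normalized to DMSO and 100 uM tamoxifen; AC50 from Hill fits.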

[19] = Cellular Toxicity (caspase-3) H-4-II-E (AID 663);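 further: cells exposed to compound for 16 hr before readout; 0% = DMSO basal and 100% = 100 µM tamoxifen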
Summary of the method: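 Luminescence from caspase-cleaved aminoluciferin substrate, read 20 min after reagent addition, reports caspase 3/7 activation in rat H-4-II-E cells after 16 hr compound exposure. Normalized to DMSO (basal) and 100 uM tamoxifen (100%); AC50 from Hill fits.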

[20] = Cellular Toxicity (caspase-3) Hek293 (AID 664);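 further: cells exposed to compound for 16 h at 37 °C before readout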
Summary of the method: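 HEK293 cells were exposed to compounds in complete medium for 16 hr at 37 °C, then caspase-3/7 activity was read by Caspase-Glo 3/7 luminescence after 20 min at room temperature. Data normalized to DMSO and 100 uM tamoxifen; AC50 from Hill fits.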

Sequence of 3',5'-cyclic-AMP phosphodiesterase 4B (Homo sapiens) (Q07343 whole entry, looked up): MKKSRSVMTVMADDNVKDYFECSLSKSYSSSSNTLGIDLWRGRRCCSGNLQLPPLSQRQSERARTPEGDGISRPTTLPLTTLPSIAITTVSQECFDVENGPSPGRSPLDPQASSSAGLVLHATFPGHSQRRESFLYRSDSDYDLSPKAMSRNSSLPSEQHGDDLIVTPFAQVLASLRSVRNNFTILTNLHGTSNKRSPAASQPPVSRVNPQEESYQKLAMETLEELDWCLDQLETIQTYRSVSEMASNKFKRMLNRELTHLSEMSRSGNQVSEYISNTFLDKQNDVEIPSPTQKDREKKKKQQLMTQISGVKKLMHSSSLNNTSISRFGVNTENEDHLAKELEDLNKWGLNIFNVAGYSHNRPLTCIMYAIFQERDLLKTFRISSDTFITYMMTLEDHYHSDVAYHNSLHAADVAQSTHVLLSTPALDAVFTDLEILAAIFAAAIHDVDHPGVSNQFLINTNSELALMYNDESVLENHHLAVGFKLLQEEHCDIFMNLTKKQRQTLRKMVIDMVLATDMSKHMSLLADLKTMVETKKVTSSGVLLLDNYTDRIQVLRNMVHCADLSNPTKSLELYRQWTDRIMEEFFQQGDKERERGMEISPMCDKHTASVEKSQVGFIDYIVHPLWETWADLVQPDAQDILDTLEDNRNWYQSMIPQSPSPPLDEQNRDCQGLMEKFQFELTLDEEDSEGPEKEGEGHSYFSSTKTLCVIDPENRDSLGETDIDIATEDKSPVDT
Sequence of Glucocorticoid receptor (Homo sapiens) (P04150 whole entry, looked up, the tested form may be a part): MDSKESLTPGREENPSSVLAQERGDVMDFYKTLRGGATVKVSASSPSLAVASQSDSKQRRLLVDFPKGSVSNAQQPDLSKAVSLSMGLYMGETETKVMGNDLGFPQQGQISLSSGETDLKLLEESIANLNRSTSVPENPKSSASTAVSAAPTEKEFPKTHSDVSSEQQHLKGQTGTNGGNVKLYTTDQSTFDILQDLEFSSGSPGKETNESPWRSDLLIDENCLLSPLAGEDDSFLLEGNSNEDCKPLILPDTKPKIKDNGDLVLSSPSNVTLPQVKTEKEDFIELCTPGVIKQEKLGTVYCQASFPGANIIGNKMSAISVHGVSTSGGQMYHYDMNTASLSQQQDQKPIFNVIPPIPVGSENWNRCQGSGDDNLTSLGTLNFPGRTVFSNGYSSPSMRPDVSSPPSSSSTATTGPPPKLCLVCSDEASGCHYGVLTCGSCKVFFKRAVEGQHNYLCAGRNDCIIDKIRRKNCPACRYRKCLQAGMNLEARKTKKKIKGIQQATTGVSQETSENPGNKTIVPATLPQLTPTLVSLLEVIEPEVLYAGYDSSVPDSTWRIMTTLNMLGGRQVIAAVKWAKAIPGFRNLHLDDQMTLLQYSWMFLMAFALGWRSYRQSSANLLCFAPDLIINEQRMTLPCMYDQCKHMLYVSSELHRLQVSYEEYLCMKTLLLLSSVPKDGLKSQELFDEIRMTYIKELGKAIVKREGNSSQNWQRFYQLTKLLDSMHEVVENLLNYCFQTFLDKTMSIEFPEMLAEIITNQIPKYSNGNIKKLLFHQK

COC(=O)[C@@H](N)Cc1ccc(O)c(O)c1
inactive: outcome [1] | Potency [2] | Potency [3]

Cc1scc2c1N(C(=O)CN1CCN(C)CC1)c1ccccc1NC2=O
inactive: outcome [1] | Potency [2] | Potency [3]

CCN(CC)CCNC(=O)c1ccc(NC(C)=O)cc1
inactive: outcome [1] | Potency [4] > 46 µM and > 20.6 µM | Potency [5] > 46 µM | Potency [3]

CN=C(NC#N)NCCSCc1nc[nH]c1C
inactive: outcome [1] | Potency [2] | outcome [6] | activity change, negative = cytotoxicity [7] -4.92% | Potency [8] | Potency [9] | Potency [10] | activity change, negative = cytotoxicity [11] -10.6% | Potency [12] | Potency [3] | outcome [13] | Potency [14] | outcome [15] | outcome [16] | outcome [17] | outcome [18] | outcome [19] | outcome [20]

O=C1CC2(CCCC2)CC(=O)N1CCCCN1CCN(c2ncccn2)CC1
inactive: outcome [1] | Potency [2] | Potency [3]

CC1=C(C)C(=O)C(CCCCC#CCCCC#CCO)=C(C)C1=O
inactive: outcome [1] | Potency [4] > 46 µM and > 20.6 µM | Potency [5] > 46 µM | Potency [3]

Cc1nc2ccccn2c(=O)c1CCN1CCC(C(=O)c2ccc(F)cc2)CC1
inactive: outcome [1] | Potency [4] > 46 µM and > 20.6 µM | Potency [5] > 46 µM | Potency [3]

CCCCOCCOCCOCc1cc2c(cc1CCC)OCO2
inactive: outcome [6] | Potency [8] | Potency [9] | Potency [10] | activity change, negative = cytotoxicity [11] -1.35% | Potency [12] | outcome [13] | Potency [14] | outcome [15] | outcome [16] | outcome [17] | outcome [18] | outcome [19] | outcome [20]

N[C@@H](COP(=O)(O)O)C(=O)O
inactive: Potency [4] > 46 µM | Potency [5] > 46 µM | Potency [2]

CSc1ccc(C(=O)c2[nH]c(=O)[nH]c2C)cc1
inactive: outcome [1] | Potency [2] | Potency [3]

Cc1ccc(=O)n(-c2ccccc2)c1
active: Potency [2] 12.6 µM
inactive: outcome [1] | Potency [3]

COC(=O)[C@H]1[C@H]2C[C@@H]3c4[nH]c5cc(OC)ccc5c4CCN3C[C@H]2C[C@@H](OC(=O)c2cc(OC)c(OC)c(OC)c2)[C@@H]1OC
active: Potency [8] 50.1 µM | Potency [9] 31.6 µM | Potency [10] 31.6 µM | activity change, negative = cytotoxicity [11] -101% | activity change, negative = cytotoxicity [12] -90.3%
inactive: Potency [2] | activity change, negative = cytotoxicity [7] -19.4% | outcome [15] | outcome [16] | outcome [18] | outcome [20]

NC(=Nc1ccccc1)Nc1ccccc1
inactive: Potency [2] | outcome [6] | activity change, negative = cytotoxicity [7] -3.31% | Potency [8] | Potency [9] | Potency [10] | activity change, negative = cytotoxicity [11] -3.07% | Potency [12] | outcome [13] | Potency [14] | outcome [15] | outcome [16] | outcome [17] | outcome [18] | outcome [19] | outcome [20]

CCn1cc(C(=O)O)c(=O)c2cc3c(cc21)OCO3
inactive: outcome [1] | Potency [2] | Potency [3]

CC[N+](C)(C)c1cccc(O)c1
inactive: outcome [1] | Potency [2] | Potency [3]

CCCN(CCC)CCc1cccc2c1CC(=O)N2
inactive: Potency [4] > 46 µM | Potency [5] > 46 µM | Potency [2] | Potency [3]

CN(C)CCN(Cc1cccs1)c1ccccn1
inactive: outcome [1] | Potency [4] > 46 µM and > 20.6 µM | Potency [5] > 46 µM and > 20.6 µM | Potency [3]

CCc1cccc(N(C)C(N)=Nc2cccc3ccccc23)c1
inactive: Potency [4] > 46 µM | Potency [5] > 46 µM | Potency [2] | Potency [3]

O=c1[nH]c(=O)n([C@H]2C[C@H](O)[C@@H](CO)O2)cc1Br
inactive: Potency [2] | outcome [6] | activity change, negative = cytotoxicity [7] -17.9% | Potency [8] | Potency [9] | Potency [10] | activity change, negative = cytotoxicity [11] -3.47% | Potency [12] | outcome [13] | Potency [14] | outcome [15] | outcome [16] | outcome [17] | outcome [18] | outcome [19] | outcome [20]
